PINK1 modulator: modulators of PINK1 expression | Potency, µM (doses to about 76.6 µM), inactives show at the highest dose activation (PINK1 increase), hits mostly activators | PINK1 immunofluorescence, high-content cytometry, 24 h | 410,000 tested, 0.2% active; active = well fitted activation curve with a large enough effect; inconclusive = small, poorly fitted or top-dose-only effect; cell line not stated here; note: % of control where 0% means no effect; nearly all actives have a fitted effect of over 65% in size
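Measures PINK1 amount and localization on or inside mitochondria by immunofluorescence. Stable cells get compounds at 5 concentrations for 24 hours before fixation and staining; CCCP controls included.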
PTAP TSG101 blk: blocks PTAP/TSG101 interaction to inhibit HIV-1 budding; Potency, µM (highest dose often 115 µM), for inactives: at the highest dose activity change, negative = inhibition, actives largely listed as inhibitors; Q99816; 340,000 tested, under 10 active; Fluorescence polarization, FITC-PTAP peptide / Tsg101 binding; active = well fitted inhibition curve with a large enough effect in the main read-out, with a control signal flat, not every such curve was filed as active; inconclusive = small, poorly fitted or top-dose-only effect, or effect the other way, or a change in a side signal; inactive = no such curve, though single readings can be large or run the other way; note: % of control where 0% means no effect
Target sequence (Q99816 whole entry, looked up): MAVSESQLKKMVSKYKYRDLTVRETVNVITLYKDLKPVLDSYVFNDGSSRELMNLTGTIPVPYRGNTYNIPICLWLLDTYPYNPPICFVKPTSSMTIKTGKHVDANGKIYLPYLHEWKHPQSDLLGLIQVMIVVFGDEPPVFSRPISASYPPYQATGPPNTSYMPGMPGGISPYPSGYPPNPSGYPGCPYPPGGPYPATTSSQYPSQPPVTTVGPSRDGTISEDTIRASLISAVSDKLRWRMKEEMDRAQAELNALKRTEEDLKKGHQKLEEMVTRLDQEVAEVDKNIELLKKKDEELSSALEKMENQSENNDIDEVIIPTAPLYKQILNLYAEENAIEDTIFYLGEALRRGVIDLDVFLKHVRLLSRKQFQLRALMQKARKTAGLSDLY
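FP read-out: FITC-PTAP peptide, 50 nM final, binding Tsg101 binding domain, 10 uM final; 20 min, r.t.; 10 mM HEPES pH 7.5, 0.15 M NaCl, 0.01% Tween 20, 3 mM EDTA, 0.1 mM TCEP.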
SW480 rereplic: induces DNA re-replication in SW480 colon adenocarcinoma cells; SW480 DNA re-replication, Hoechst DNA content imaging, 48 h; Potency, µM (top dose mostly 46.1 µM), for the others: at the highest dose re-replication activation, usual class: activators; 340,000 tested, 1.8% active; note: % of control where 0% means no effect; nearly all actives have a fitted effect of over 55% in size
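Compounds, transferred as 23 nL by pin tool, were incubated with cells for 48 hr; DNA content per nucleus was then quantified by Hoechst staining and fluorescence plate imaging.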
KB-3-1 tox: kills parental KB-3-1 adenocarcinoma cells; KB-3-1 viability, CellTiter-Glo ATP luminescence, 72 h; Potency, µM (top dose mostly 46.1 µM), actives largely listed as cytotoxic; 400,000 tested, 1.4% active; AID 1347075; note: % is set by controls: 0 for no effect and ±100 for the full control effect; nearly all actives have a fitted effect of over 60% in size
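72 h, 37 °C compound treatment of KB-3-1 parental cells; CellTiter-Glo added, 10 min, luminescence read. Data corrected against DMSO-only plates and normalized before curve fitting.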
MCF10A rerep: DNA re-replication induction in MCF 10a cells | AID 624296 | Potency, µM (highest dose often 46.1 µM), without a hit: top-dose activity, positive = re-replication, most hits filed as activators | MCF 10A DNA re-replication, Hoechst nuclear intensity, 48 h | 350,000 tested, 2.9% active; note: % of control where 0% means no effect; nearly all actives have a fitted effect of over 50% in size
KB-V1 cytotox: KB-V1 MDR subline cytotoxicity; KB-V1 MDR cells viability, CellTiter-Glo, 72 h; Potency, µM (doses to about 46.1 µM), usual class: cytotoxic; 400,000 tested, 3.4% active; note: % is set by controls: 0 for no effect and ±100 for the full control effect; nearly all actives have a fitted effect of over 60% in size
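Cytotoxicity toward P-gp-expressing KB-V1 cells was determined as loss of CellTiter-Glo luminescence after 72 h at 37 degrees C. Compounds were tested in quantitative HTS format across a concentration range, with curves fitted to normalized data.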
Numbers without * were called inactive; i = inactive; ? = inconclusive; . = no result given; [ ] = remark or other dose. The list is not random: actives were taken first. Their share in the collection is about 6.8%. Unless noted, calls come from the whole dose curve; as a rule, active = well fitted curve in the direction sought with a large enough effect; inconclusive = small, poorly fitted or top-dose-only effect, or another doubt; inactive = no such curve, though single readings can be large; an effect the other way counts as inactive or inconclusive. Potency is the fitted concentration of half-maximal effect.

SMILES	PINK1 modulator	PTAP TSG101 blk	SW480 rereplic	KB-3-1 tox	MCF10A rerep	KB-V1 cytotox
CCOc1ccc2nc(NC(=O)c3ccccc3)sc2c1	2%	.	.	?	.	?
CC(CN1CCCC1)OC(=O)C(c1ccccc1)c1ccccc1 (stereo unspecified)	3%	-7%	?	i	0.58µM*	i
CC(=O)c1sc(N/N=C\c2ccc(Br)cc2)nc1C	?	4%	?	i	18µM*	i
COc1ccc(/C=N/Nc2nnc(-c3ccccc3)c(=O)[nH]2)cc1	2%	-1%	18%	5.2µM*	?	13µM*
Nc1nonc1-n1nnc(C(=O)N/N=C/c2ccc(OCc3ccc(F)cc3)cc2)c1COc1ccccc1	0%	-1%	15µM*	i	?	i
O=C(CSc1nc2ccc(N3CCOCC3)cc2c(=O)n1CCc1ccccc1)NCC1CCCO1 (stereo unspecified)	1%	0%	29%	i	23µM*	i
CCC1=C(c2ccc(C)cc2)S(=O)(=O)N=C1N1CCC(C(=O)NCCc2ccc(Cl)cc2)CC1	-1%	.	.	15µM*	.	i
COc1ccccc1N(C)S(=O)(=O)c1ccc(C(=O)N2CCCC(C(F)(F)F)C2)cc1 (stereo unspecified)	5%	-4%	4.6µM*	i	8%	i
O=C(CC1N=C2c3ccccc3N=C(SCc3cccc(Cl)c3)N2C1=O)NCCc1ccccc1 (stereo unspecified)	23%	.	.	i	.	i
CC(=O)Nc1ccc(-c2ccnc3c2CC(C)(C(=O)NCCc2ccccc2)O3)cc1 (stereo unspecified)	8%	.	.	26µM*	.	i
CCN(CC)c1ccc(NC(=O)c2cnc3c(-c4ccccc4)c(C)nn3c2C)c(C)c1	3%	.	.	i	.	i
CN(C)c1ccc(N=Nc2ccccc2C(=O)OCC(=O)N2CCCC2)cc1	-1%	0%	-1%	i	?	i
CCOc1ccc(NC(=O)Cc2ccc(NC(=O)N3CCCCc4ccccc43)cc2)cc1	0%	.	.	i	.	i
Cc1cccc(N2CCN(C(=O)Cn3nc(Cc4cccnc4)c4ccccc4c3=O)CC2)c1C	1%	.	.	.	.	.
Cc1ccc(C)c(CN2C(=O)c3ccccc3S(=O)c3ccc(C(=O)NCc4ccco4)cc32)c1 (stereo unspecified)	1%	.	.	i	.	?
CCOc1cc(C(=O)Nc2cc(C)ccn2)cc(OCC)c1OCC	1%	-3%	16%	?	?	i
O=C(Nc1ccc(C(F)(F)F)cc1)c1ccccc1	2%	0%	5%	i	6%	i
COC(=O)[C@@H]1[C@@H](C#N)C2(c3ccccc3-c3ccccc32)N(c2ccc(Cl)cc2)N1C#N	-2%	0%	?	?	5.2µM*	?
COc1ccc(-c2cc(-c3ccccc3)nc(N3CCCC3)n2)cc1OC	4%[38.3 µM]	-1%	27%	i	?	8.2µM*
CCOC(=O)CSc1nnc(-c2c[nH]c3ccccc23)o1	2%	-3%	-12%	i	-1%	?
Cc1ccc(-c2[nH]n3c(=O)c4c(nc3c2C)CCCC4)cc1	.	-3%	-33%	i	2%	i
C=CCn1c(=N)c(S(=O)(=O)c2ccc(C)c(C)c2)cc2c(=O)n3ccccc3nc21	6%	?	?	i	23µM*	i
CCCN(CC(=O)Nc1ccc(C)cc1Br)CC(=O)Nc1ccc(F)c(F)c1F	?	-2%	0%	i	?	8.2µM*
COc1ccccc1CN(C)CC(=O)Nc1ccccc1-c1ccccc1	?	1%	1%	i	?	?
CCc1nnc(NC(=O)c2ccc(S(=O)(=O)N(C)c3ccccc3)cc2)o1	0%	-7%	15µM*	?	7%	i
SMILES	PINK1 modulator	PTAP TSG101 blk	SW480 rereplic	KB-3-1 tox	MCF10A rerep	KB-V1 cytotox
CCN(CC)CCNC(=O)c1ccc2c(c1)N(Cc1ccccc1)C(=O)c1ccccc1S2=O (stereo unspecified)	1%	.	.	i	.	i
Oc1ccc(/C=N/Nc2nc(N3CCCCCC3)nc(N3CCCCCC3)n2)c(O)c1	3%	1%	?	i	?	?
CCN1CCN(CCCNC(=O)c2ccc(/C=C3/Oc4ccccc4N(Cc4cccc(C)c4)C3=O)cc2)CC1	2%	-9%	2.6µM*	i	1.8µM*	i
CC(=O)Nc1cccc(NC(=O)C2CCCN2C(=O)Nc2cccc(C)c2)c1 (stereo unspecified)	.	-3%	-15%	i	9.2µM*	i
COc1ccc(-n2ccn(CC(=O)Nc3ccccc3C(F)(F)F)c(=O)c2=O)cc1OC	2%	.	.	.	.	.
O=C(Nc1nnc(CC2=CCCCC2)s1)Nc1ccccc1F	9%	2%	-1%	i	?	i
N#Cc1c(-c2ccc(Cl)cc2)cc(-c2ccccc2)nc1SCC(=O)O	-1%	-10%	-5%	i	1%	i
Cc1ccccc1C(=O)Nc1ccc2nc(SCC(=O)N3CCc4ccccc43)sc2c1	0%	.	.	i	.	i
CCOC(=O)C1=C(C)Nc2nc(SC)nn2C1c1ccc(C(=O)OC)cc1 (stereo unspecified)	?	-1%	-4%	i	-1%	5.8µM*
O=C(CSc1nnc(Cc2cccs2)n1C1CCCCC1)N1CCCc2ccccc21	-2%	-1%	?	?	?	21µM*
O=C(NC(=S)Nc1nc(-c2ccc(Br)cc2)cs1)c1ccco1	13%	-6%	-4%	i	47%	?
CC(C)OCCCN1CC(=O)N2C(c3cccc([N+](=O)[O-])c3)c3[nH]c4ccccc4c3C[C@H]2C1=O (stereo partly specified)	1%	-7%	9%	?	1%	i
COC(=O)c1ccccc1NC(=O)CSc1nnc2cc(C)c3cc(C)cc(C)c3n12	-1%	.	.	i	.	i
Cc1cc(C)c2nc(NNC(=O)c3ccc(S(=O)(=O)N4CCCC(C)C4)cc3)sc2c1 (stereo unspecified)	17%	-1%	?	4.1µM*	15µM*	i
CCCn1c(N)c(Sc2ccccc2)c(=O)n(CCC)c1=O	6%[38.3 µM]	.	-3%	i	-9%	13µM*
CCCCOc1ccc(C2C3CN(C(=O)OCC)CC=C3C(C#N)=C(N)C2(C#N)C#N)cc1OC (stereo unspecified)	20%[38.3 µM]	0%	17%	i	29%	?
Cc1cnn(CCC(=O)NNC(=S)Nc2ccccc2)c1	6%[38.3 µM]	-11%	?	i	-19%	?
COCc1cc(=O)[nH]c(/N=C(\N)Nc2ccc(Oc3ccccc3)cc2)n1	3%	-2%	-4%	i	1%	18µM*
O=C(Cn1cnc([N+](=O)[O-])c1)c1ccc(Cl)cc1	1%	.	-14%	i	?	?

Screening results from PubChem BioAssay.
